Values without a mark were called inactive. Activity calls are given as the source filed them. The call rests on the fitted dose curve; in most records, active means well fitted curve in the direction sought with a large enough effect in the repeat runs; inconclusive means weak or mixed curves; inactive means flat fitted curve, though single readings scatter.
Assay: qHTS assay to test for compound auto fluorescence at 535 nm (green) in HEK293 cells (AID 720680)
Settings: green autofluorescence 485/535 nm; series mostly up to 91.3 µM
Source text: U.S. Tox21 Program National Center for Advancing Translational Sciences [NCATS] NIH Chemical Genomics Center [NCGC] U.S. Environmental Protection Agency [EPA] National Institutes of Environmental Health Sciences [NIEHS] National Toxicology Program [NTP] U.S. Food and Drug Administration [FDA] Tox21 Assay Overview: Compound auto fluorescence often interferes with screening of the compound library against various biological targets and signaling pathways. Some of these compounds may have fluorophoric properties. Such properties may interfere with the assay outputs resulting in false positives and/or negatives. To decrease such complications and ensure the compound activities are relevant in terms of biological response, the Tox21 10K compound library was screened for auto fluorescence. From the fluorophores used as reporter signals in our screening assays, the auto fluorescence equivalencies of compounds against three fluorophores have been evaluated: Triamterene, Fluorescein and Rose Bengal sodium for blue, green and red fluorescence, respectively. The fluorescence intensities were measured using Excitation/Emission wavelengths at 405/460nm, 485/535nm and 540/590nm for blue, green and red labels, respectively. This assay includes the green fluorescence data.
Tox21 Assay Protocol Summary: 2,000 HEK293 cells in 5 uL of culture medium containing 10% dialyzed FBS per well were dispensed into black wall/clear bottom 1536-well plates using a Multidrop Combi Dispenser (Thermo Scientific). The assay plates were incubated for 4-5 hr at 37C to allow cell attachment to the well bottom, followed by the transfer of 23 nL compound or DMSO vehicle by a pintool work station (Kalypsys, San Diego, CA). After the assay plates were incubated overnight at 37C and 5% CO2, fluorescence intensities in the assay plates were measured by an Envision (PerkinElmer, Shelton, CT) plate reader using three labels for measuring blue, green and red fluorescence at […] 460, 535 and 590nm respectively.
On the % scale 0 is the no-effect control and ±100 the full control effect.

Row | Compound | outcome | fluorescence, % of fluorescein
1 | CCCCCCCCC(=O)OCC(C)OC(=O)CCCCCCCC (stereo not given) | inactive | 
2 | Nc1ccc(-c2ccc(F)cc2)cc1 | inactive | 
3 | CCC1=C(C)CN(C(=O)NCCc2ccc(S(=O)(=O)NC(=O)NC3CCC(C)CC3)cc2)C1=O (stereo not given) | inactive | 
4 | CCOC(OCC)OCC | inactive | 
5 | CC(=O)c1ccc(Cl)c(Cl)c1Cl | inactive | 
6 | OCCc1ccncc1 | inactive | 
7 | C=CC(C)CCC=C(C)C (stereo not given) | inactive | 
8 | CC(=O)OCC(=O)[C@@]1(O)CC[C@H]2[C@@H]3CCC4=CC(=O)C=C[C@]4(C)[C@@]3(F)[C@@H](O)C[C@@]21C |  | -0.0592% [at 18.6 µM]
9 | CS(C)=O | inactive | 
10 | CC(C)(C(=O)O)c1ccc(C(O)CCCN2CCC(C(O)(c3ccccc3)c3ccccc3)CC2)cc1 (stereo not given) | inactive | 
11 | CCCCCC1CCC(=O)O1 (stereo not given) | inactive | 
12 | CCCCCCOC(=O)c1ccccc1 | inactive | 
13 | O=C(O)c1c2ccccc2cc2ccccc12 | inactive | 
14 | CC(C(=O)O)c1ccc(/C=C2\CCCCC2=O)cc1 (stereo not given) | inactive | 
15 | Clc1cccc(C(c2ccc3nc[nH]c3c2)n2ccnc2)c1 (stereo not given) | inactive | 
16 | CCCCCCCCNC | inactive | 
17 | O=C(O)c1cc(C(=O)O)cc([N+](=O)[O-])c1 | inactive | 
18 | CCCCCCCCCCCCCCCCN | inactive | 
19 | C[C@]12CCC(=O)C=C1[C@@H]1C[C@@H]1[C@H]1[C@@H]3[C@@H]4C[C@@H]4[C@@]4(CCC(=O)O4)[C@@]3(C)CC[C@@H]12 | inactive | 
20 | CCCCC(CC)COCCC#N (stereo not given) | inactive | 

Row | Compound | outcome | fluorescence, % of fluorescein
21 | S=c1[nH][nH]c(=S)s1 | inactive | 
22 | O=C1c2ccccc2C(=O)C1c1ccc2ccccc2n1 | inactive | 
23 | CC(Cc1ccccc1)(NC(=O)CN)c1ccccc1 (stereo not given) | inactive | 
24 | CO[C@@H]1COCC[C@@H]1N[C@@H]1CC[C@@](C(=O)N2CCc3ncc(C(F)(F)F)cc3C2)(C(C)C)C1 | inactive | 
25 | Cc1c(N=C=O)cccc1N=C=O | inactive | 
26 | CC(=O)c1cccnc1 | inactive | 
27 | C=CC(C)(O)CC/C=C(/C)CCC=C(C)C (stereo not given) | inactive | 
28 | Cc1cccc(C)c1NC(=O)CN1CCCC1 | inactive | 
29 | Nc1ccc(C(=O)Oc2ccccc2)c(O)c1 | inactive | 
30 | COc1ccc(C(=O)c2ccc(C)cc2)c(O)c1 | inactive | 
31 | Cc1ccc2ccccc2c1[N+](=O)[O-] | inactive | 
32 | CC(=O)Oc1cccc2c1C(=O)c1c(OC(C)=O)cc(C(=O)O)cc1C2=O | inactive | 
33 | CCCc1nc(C)c2c(=O)[nH]c(-c3cc(S(=O)(=O)N4CCN(CC)CC4)ccc3OCC)nn12 | inactive | 
34 | CCCc1ccc(OC)cc1 | inactive | 
35 | CC(O)CN (stereo not given) | inactive | 
36 | CC1(COc2ccc(CC3SC(=O)NC3=O)cc2)CCCCC1 (stereo not given) | inactive | 
37 | O=C(O)c1ccc2cc(O)ccc2c1 | inactive | 
38 | Cc1c(Cl)cccc1Nc1ccccc1C(=O)O | inactive | 
39 | CCCCOC(=O)CC#N | inactive | 
40 | CC(C)=CCCC(C)C=O (stereo not given) | inactive | 
